Screening data (PubChem)
CYP2C19 inhib – inhibitors of human CYP2C19 | P33261 | CYP2C19 Supersomes, luciferin-H EGE luminescence, 30 min | inhibition, % at 5 µM | 96,000 tested, 21% active;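 active = CYP2C19 inhibition above a set limit at 5 µM in the primary screen, cut at about 50% in these data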
Target sequence (P33261 whole entry, looked up): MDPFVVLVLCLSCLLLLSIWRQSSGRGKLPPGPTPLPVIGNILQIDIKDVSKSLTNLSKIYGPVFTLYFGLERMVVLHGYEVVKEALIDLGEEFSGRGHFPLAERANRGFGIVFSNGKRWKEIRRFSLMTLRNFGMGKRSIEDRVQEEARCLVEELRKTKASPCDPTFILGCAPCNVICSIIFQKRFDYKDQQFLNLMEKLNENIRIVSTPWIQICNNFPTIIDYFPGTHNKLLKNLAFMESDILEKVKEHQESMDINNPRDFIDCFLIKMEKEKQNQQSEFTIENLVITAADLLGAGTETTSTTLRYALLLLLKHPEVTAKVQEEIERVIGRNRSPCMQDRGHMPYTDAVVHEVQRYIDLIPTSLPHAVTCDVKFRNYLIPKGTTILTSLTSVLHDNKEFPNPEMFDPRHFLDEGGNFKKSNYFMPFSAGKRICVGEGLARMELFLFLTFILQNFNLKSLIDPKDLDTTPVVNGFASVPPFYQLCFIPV
CYP2C19 activ – increases human CYP2C19 enzyme activity. recombinant CYP2C19, luciferin-H EGE luminescence; hits give high values; 0 = fully inhibited enzyme, 1 = untreated enzyme. activation factor at 5 µM. 96,000 tested, under 10 active;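 active = activation factor of at least 2 at 5 µM in the primary screen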
Plk1 PBD FP – inhibitors of human Plk1 polo box domain binding | Plk1 PBD phosphopeptide binding, fluorescence polarization | inhibition, %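 (tested at about 20 µM)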 | 97,000 tested, 0.13% active | AID 693; in the data active = inhibition above about 34%, passing the limit was not always enough
CYP2C9 act – CYP2C9 (human) activation; activation factor at 5 µM; recombinant CYP2C9, luciferin-H conversion, luminescence; hits give high values; factor 1 = untreated enzyme, 0 = blocked; 96,000 tested, 1.4% active; P11712;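 active = activation factor of 2 or more for CYP2C9 at a 5 µM dose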
PLK1 kinase inh – PLK1 (human) kinase inhibition | P53350 | recombinant PLK1 kinase, TR-FRET peptide phosphorylation | inhibition, % at 10 µM | 97,000 tested, 0.53% active | AID 619;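 active = inhibition of 50% or more in the single-concentration screen; inactive = inhibition below 50%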
CYP2C9 inh – human CYP2C9 inhibition; CYP2C9 Supersomes, luciferin-H conversion, luminescence; inhibition, % at 5 µM; 96,000 tested, 20% active;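 active = blocking of liver enzyme CYP2C9 beyond about 50% at 5 µM, limit read from the data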
Large screens that a line does not name were inactive. Shown are actives, neighbours in structure and some others; about 28% of the full set was active somewhere.

CCOC(=O)C1=C(c2ccccc2)OC(N)=C(C#N)C1C(C)C (centres undefined)	none
CCOc1ccccc1/C=c1\sc2ncnn2c1=O	CYP2C9 act 2.2
NC(=O)c1cc(-c2ccccc2)sc1NC(=O)Cc1ccc(S(=O)(=O)N2CCOCC2)s1	CYP2C9 inh 51.6
Nc1nc(SCC(=O)NCC2CCCO2)n[nH]1 (centres undefined)	none
Cc1sc2ncn(CC(=O)OC(C)C)c(=O)c2c1C	CYP2C19 inhib 67
CS(=O)(=O)c1nc(-c2ccc(Br)cc2)cc(-c2ccccc2)c1C#N	CYP2C19 inhib 57, CYP2C9 inh 73
COc1cccc(C(C(=O)NCc2ccco2)N(Cc2ccco2)C(=O)Cn2nnc3ccccc32)c1 (centres undefined)	none (no result: CYP2C19 inhib, CYP2C19 activ, CYP2C9 act, CYP2C9 inh)
COCc1nnc(NS(=O)(=O)c2c(C)cc(C)cc2C)s1	CYP2C9 inh 84
CS(=O)(=O)N1N=C(c2ccc(Cl)cc2)CC1c1cccs1 (centres undefined)	CYP2C19 inhib 94, CYP2C9 inh 56
CCN(CC(=O)NCc1cccs1)S(=O)(=O)c1ccc(C(C)C)cc1	none
COC(=O)CCCCCc1ccc(C(C)=O)s1	none
Cc1ccc(SCc2c(C#N)c3ccccc3n2C)cc1	none (no result: CYP2C19 inhib, CYP2C19 activ, CYP2C9 act, CYP2C9 inh)
C=CCNc1oc(-c2cccc3ccccc23)nc1C#N	none
O=C(c1ccccc1)c1ncc(C(F)(F)F)cc1Cl	CYP2C19 inhib 64.7
O=C1C2C3C=CC(C3)C2C(=O)N1c1ccc(Cc2ccncc2)cc1 (centres undefined)	CYP2C19 inhib 71, CYP2C9 inh 80
C(=N\N1CCN(C2c3ccccc3-c3ccccc32)CC1)/c1cccnc1	CYP2C19 inhib 84, CYP2C9 inh 91
O=C(NC(Nc1ncc(S(=O)(=O)c2ccc([N+](=O)[O-])cc2)s1)(C(F)(F)F)C(F)(F)F)c1ccc(Cl)cc1	CYP2C9 inh 87.9
O=C(O)CC(=O)Nc1ccccc1	none
N#Cc1nc(-c2cccs2)oc1NCc1ccco1	CYP2C19 inhib 76, CYP2C9 inh 90
COc1ccc(-c2cn3c(C)c(C(=O)N4CCN(c5ccc(F)cc5)CC4)sc3n2)cc1	none
CC(Oc1ccc2oc(-c3ccccc3)c(C(=O)O)c2c1)C(=O)O (centres undefined)	none
COC(=O)CNc1ccc2c(c1)OCO2	none (no result: CYP2C19 inhib, CYP2C19 activ, CYP2C9 act, CYP2C9 inh)
CCCCn1c(=N)n(CC(O)COc2ccccc2)c2ccccc21 (centres undefined)	none
N/C(=N\OC(=O)C1CCCCC1)c1cccc([N+](=O)[O-])c1	none
CCOC(=O)C(Sc1ncn[nH]1)c1ccccc1 (centres undefined)	CYP2C19 inhib 64
Cc1ccc(SCc2noc(C(=O)NCC3CCCO3)c2C(=O)O)cc1C (centres undefined)	none
Cc1noc(C)c1S(=O)(=O)Nc1ccc(C(=O)NC2CCCCCC2)cc1	none
COc1ccc(CNc2oc(COc3ccccc3)nc2C#N)cc1	CYP2C19 inhib 53, CYP2C9 inh 66
Cn1c(SCc2ccccn2)nnc1-c1ccncc1	CYP2C19 inhib 94 (no result: Plk1 PBD FP, PLK1 kinase inh)
N#Cc1c(-c2ccco2)cc(C2CC2)nc1SCC(=O)c1ccccc1	none
CCCCn1c(=O)[nH]c(=O)c2c1nc(-c1ccc(-c3ccccc3Br)o1)n2CC	none
COC(=O)C1=CN(C2CC2)C=C(C(=O)OC)C1c1ccccc1OC	CYP2C19 inhib 70, CYP2C9 inh 66
Cc1ccc(-n2c(SCC3CCCCO3)nnc2-c2ccco2)cc1 (centres undefined)	CYP2C9 inh 58
Cc1cc(C)nc(SCc2nnc(SCC(=O)Nc3ccc(Cl)c(C(F)(F)F)c3)o2)n1	none
Cc1cc(C)c(S(=O)(=O)c2ccccc2)c(OC(=O)c2ccc(Cl)cc2Cl)n1	none
O=c1c(/C=N/O)coc2ccc3ccccc3c12	CYP2C9 act 2 (no result: Plk1 PBD FP, PLK1 kinase inh)
CCOC(=O)c1c(NC(=O)CSc2ncn[nH]2)sc(C)c1C	CYP2C19 inhib 73, CYP2C9 inh 85
COc1ccc(NC2CC(=O)N(c3ccccc3)C2=O)cc1 (centres undefined)	CYP2C19 inhib 55
COc1ccccc1CNS(=O)(=O)c1ccc(NC(C)=O)cc1	CYP2C19 inhib 77.2, CYP2C9 act 2.1
Cc1ccc(Nc2nc(N)nc(CN3CCN(c4ccccc4F)CC3)n2)cc1	none
Cc1c2c(n3c(nc4ccccc43)c1C#N)N(Cc1cccnc1)CC2	none (no result: CYP2C19 inhib, CYP2C19 activ, CYP2C9 act, CYP2C9 inh)
O=C(NCc1cccnc1)C1CCCN(Cc2cnn(-c3ccccc3)c2-n2cccc2)C1 (centres undefined)	none
COc1ccc(OCCSc2nnc(C)n2-c2ccccc2)cc1	none (no result: CYP2C19 inhib, CYP2C19 activ, CYP2C9 act, CYP2C9 inh)
CCc1nnc(NC(=O)c2ccncc2)s1	none (no result: Plk1 PBD FP, PLK1 kinase inh)
CCOc1nc2ccccc2nc1NS(=O)(=O)c1ccccc1	none
O=C(CCNS(=O)(=O)c1cccc2nsnc12)N1CCc2ccccc21	CYP2C19 inhib 80
CC(c1ccccc1)N1CCn2c(nc3cc(NC(=O)c4cccs4)ccc32)C1 (centres undefined)	CYP2C9 inh 84
Cc1cccc(-n2c(CCN3C(=O)c4ccccc4C3=O)nc3ccccc3c2=O)n1	none
CC(=O)N(C)C1(c2nnnn2CCOC(=O)Nc2ccc(Cl)cc2)CCCCC1	CYP2C19 inhib 93
CCOc1ccccc1C(=O)N(Cc1ccccc1)Cc1cc2cc3c(cc2[nH]c1=O)OCCO3	none (no result: CYP2C19 inhib, CYP2C19 activ, CYP2C9 act, CYP2C9 inh)
Cc1nc2sc(C(c3cccs3)N3CC(C)CC(C)C3)c(O)n2n1 (centres undefined)	CYP2C19 inhib 67.4
O=C(NC1CCCCC1)C(c1ccc2ncccc2c1)N(Cc1ccc(F)cc1)C(=O)c1ccc2c(c1)OCCO2 (centres undefined)	none
O=C(Cc1ccccc1)NC(Nc1ccccc1)C(Cl)(Cl)Cl (centres undefined)	CYP2C19 inhib 82.4, CYP2C9 inh 73.3
COc1cccc(CN(Cc2cccnc2)S(=O)(=O)c2ccc(-n3cnnn3)c(C)c2)c1OC	CYP2C19 inhib 78
N#CC(=C1CCCC1)c1nc(-c2ccccc2O)cs1	CYP2C19 inhib 72
c1ccc(CSc2nnnn2-c2cccc3ccccc23)nc1	CYP2C9 act 2.3
O=C(Nc1nnc(-c2ccccc2)s1)c1cc(S(=O)(=O)N2CCOCC2)c(Cl)cc1Cl	none
CC(=C/c1ccccc1)/C=N/n1c(-c2ccco2)n[nH]c1=S	none
CCOc1ccc2nc(NC(=O)C3CCCN(S(=O)(=O)c4cccs4)C3)sc2c1 (centres undefined)	CYP2C19 inhib 50.5, CYP2C9 inh 60.5
Cc1ccc(C)c(N2CCN(C(=O)C3CCCN(S(=O)(=O)c4cnc[nH]4)C3)CC2)c1 (centres undefined)	none
CCn1c(SCC(=O)Nc2ccc3c(c2)OCCO3)nnc1-c1cccs1	CYP2C9 inh 52
Cc1nc(COC(=O)c2ccc(S(=O)(=O)N3CCCC3)cc2)cs1	CYP2C9 inh 90
CCOC(=O)CC(N)c1ccc2c(c1)OCO2 (centres undefined)	CYP2C19 inhib 52.3
COc1cccc(C2CC(c3cccc(Br)c3)n3nc(N)nc3N2)c1 (centres undefined)	none (no result: Plk1 PBD FP, PLK1 kinase inh)
COC(=O)c1ccc(NC(=O)Nc2ccc(F)c(Cl)c2)cc1	none
